# Data from the supplement of paper PMC6607015.
# Where a name gives a salt, the structure may show the parent alone.
# Columns and labels:
# Conditions in all cases: compound concentration in added solution (µM; 5 µl added to 20 µl cells): 10; 18 h
# A431 [1] = test: LBPA endosome anti-LBPA integrated intensity (sum per cell), Z-score; higher = more LBPA staining
# Method in brief: (§1)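 Reported values are Z-scores from AcuityXpress normalisation of per-cell integrated LBPA or filipin staining. HeLa MZ or A431 cells (3,500/well in 20 µl) were seeded onto 5 µl of 10 µM compound solution in duplicate 384-well plates, incubated 18 h, fixed in 4% PFA, stained and imaged at 20×. MetaXpress segmentation measured the intensity over the whole cell or within LBPA endosomes.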
# HeLa MZ [2] = test: as above
# Method in brief: as §1
# A431 [3] = test: whole-cell filipin (free cholesterol) integrated intensity, Z-score; higher = more cholesterol staining
# Method in brief: as §1
# HeLa MZ [4] = test: as above
# Method in brief: as §1
# A431 [5] = test: filipin (cholesterol) integrated intensity within LBPA endosomes, Z-score; higher = more cholesterol in LBPA endosomes
# Method in brief: as §1
# HeLa MZ [6] = test: as above
# Method in brief: as §1
Structure (SMILES),LBPA endosome anti-LBPA integrated intensity (z-score) (A431 [1]),LBPA endosome anti-LBPA integrated intensity (z-score) (HeLa MZ [2]),whole-cell filipin (z-score) (A431 [3]),whole-cell filipin (z-score) (HeLa MZ [4]),filipin (z-score) (A431 [5]),filipin (z-score) (HeLa MZ [6])
CC(=O)OCC(=O)[C@@]1(O)CC[C@H]2[C@@H]3CCC4=CC(=O)CC[C@]4(C)[C@@]3(F)[C@@H](O)C[C@@]21C [Fludrocortisone acetate],-0.127,-0.216,-0.382,-0.957,-0.321,-0.564
CC(=O)OCC(=O)[C@@]1(OC(C)=O)[C@@H](C)C[C@H]2[C@@H]3C[C@H](F)C4=CC(=O)C=C[C@]4(C)[C@@]3(F)[C@@H](O)C[C@@]21C [Diflorasone Diacetate],-0.283,-0.262,-0.254,-0.816,-0.354,-0.539
CCCCNc1cc(C(=O)O)cc(S(N)(=O)=O)c1Oc1ccccc1 [Bumetanide],-0.516,-0.493,-0.507,-0.553,-0.588,-0.565
CCOC(=O)[C@H](CCc1ccccc1)N[C@@H](C)C(=O)N1CCC[C@H]1C(=O)O [Enalapril maleate],-0.644,-2,-1.09,-0.795,-0.578,-0.713
CCCCCN(CCCCC)C(=O)C(CCC(=O)O)NC(=O)c1ccc(Cl)c(Cl)c1 (configuration not stated) [Lorglumide sodium salt],-0.556,0.0228,-0.478,-0.52,-0.482,-0.502
Cn1c(=O)c2c(ncn2CC(O)CO)n(C)c1=O (configuration not stated) [Diprophylline],-0.55,-0.754,-0.617,-0.852,-0.554,-0.628
Cc1cccc(C)c1NC(=O)CN1CCN(CCCC(c2ccc(F)cc2)c2ccc(F)cc2)CC1 [Lidoflazine],3.2,1.66,1.3,0.566,2.57,2.52
OCCOCCN1CCN(C2=Nc3ccccc3Sc3ccccc32)CC1 [Quetiapine],-0.603,0.201,-0.454,-0.549,-0.515,-0.0994
CC1(C)S[C@@H]2[C@H](NC(=O)[C@H](NC(=O)N3CCNC3=O)c3ccccc3)C(=O)N2[C@H]1C(=O)O [Azlocillin sodium salt],-0.496,-0.655,-0.388,-0.517,-0.464,-0.493
CO[C@@]1(NC(=O)C2SC(=C(C(N)=O)C(=O)O)S2)C(=O)N2C(C(=O)O)=C(CSc3nnnn3C)CS[C@@H]21 (some centres not stated) [Cefotetan],-0.675,-1.41,-0.843,-0.864,-0.604,-0.594
N=C(N)NCC1COC2(CCCCC2)O1 (configuration not stated) [Guanadrel sulfate],-0.435,-0.453,-0.472,-0.401,-0.413,-0.438
CC(=O)Oc1cc(C(C)C)c(OCCN(C)C)cc1C [Moxisylyte hydrochoride],-0.364,-0.0871,-0.91,-1.03,-0.482,-0.452
C#C[C@]1(OC(C)=O)CC[C@H]2[C@@H]3CCC4=C[C@@H](OC(C)=O)CC[C@@H]4[C@H]3CC[C@@]21C [Ethynodiol diacetate],-0.254,0.88,0.227,0.371,-0.191,-0.00334
CO[C@H]1/C=C/O[C@@]2(C)Oc3c(C)c(O)c4c(c3C2=O)C2=NC3(CCN(CC(C)C)CC3)NC2=C(NC(=O)/C(C)=C\C=C\[C@H](C)[C@H](O)[C@@H](C)[C@@H](O)[C@@H](C)[C@H](OC(C)=O)[C@@H]1C)C4=O [Rifabutin],-0.125,1.08,0.49,0.136,-0.0844,0.633
Cn1nnc2c(C(N)=O)ncn2c1=O [Temozolomide],-0.384,0.224,-0.454,0.0676,-0.437,-0.627
Cc1c(-c2ccccc2)oc2c(C(=O)OCCN3CCCCC3)cccc2c1=O [Flavoxate hydrochloride],-0.643,-0.619,-0.892,-0.899,-0.515,-0.534
N=C(N)NS(=O)(=O)c1ccc(N)cc1 [Sulfaguanidine],-0.422,-1.14,-0.502,-0.128,-0.444,-0.493
CN1CC2c3ccccc3Oc3ccc(Cl)cc3C2C1 (configuration not stated) [Asenapine maleate],2.13,2,0.865,-0.413,1.3,0.927
COc1cccc(N(C)C(=S)Oc2ccc3c(c2)CCCC3)n1 [Liranaftate],0.29,-0.439,-0.212,0.593,-0.0958,-0.421
CCCCC(O)c1ccccc1 (configuration not stated) [Fenipentol],-0.545,-0.11,-0.922,-0.426,-0.553,-0.613
Oc1ncnc2[nH]ncc12 [Allopurinol],-0.351,0.486,-0.157,-0.285,-0.415,-0.506
NCCCC[C@H](N[C@@H](CCc1ccccc1)C(=O)O)C(=O)N1CCC[C@H]1C(=O)O [Lisinopril],-0.555,-0.949,-0.886,-0.862,-0.636,-0.71
